PubChem BioAssay (NCI)
Compounds without any hit were thinned out: in the full panel of roughly 83,000, 20% have a hit.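 In brief: 96-well plates, 48 h treatment, single concentration, percent growth endpoint.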 Unmarked numbers belong to inactive results. Active and inactive are the calls of the source. How the source made its calls: active means growth percent below 10; inactive means the rest.

Columns and labels:
Assay in all cases: NCI-60 one-dose screen, 48 h (100 = growth as untreated, 0 = no growth, -100 = all killed)
Settings in all cases: 10 µM unless noted
[1] = tested on: T-47D breast
[2] = tested on: BT-549 breast
[3] = tested on: MDA-MB-435 melanoma
[4] = tested on: SW-620 colon
[5] = tested on: MCF7 breast
[6] = tested on: HCT-116 colon
[7] = tested on: HCC-2998 colon
[8] = tested on: KM12 colon

| Compound | growth [1] | growth [2] [%] | growth [3] | growth [4] | growth [5] | growth [6] | growth [7] | growth [8] |
| --- | --- | --- | --- | --- | --- | --- | --- | --- |
| Oc1ccc(CSc2nnc(-c3cnccn3)o2)c2cccnc12 | 18.5% | 31.7 | 13.1% | 12.9% | 5.44% (active) | 14.5% | 13.2% | 12.5% |
| O=C(CCCCCCN1CC(=O)N2[C@@H](c3ccccc3)c3[nH]c4ccccc4c3C[C@H]2C1=O)NO | 25.7% | 91.5 | 46.1% | 38.7% | 47.1% | 20.9% | 85.8% | 65.2% |
| COc1ccc(N)cc1C(=O)Nc1cccc(-c2cc(=O)c3c(OC)c(OC)c(OC)cc3o2)c1 | 41.7% | 51.2 | 77.4% | 91.4% | 45.2% | 65.5% | 55.3% | 63.6% |
| O=c1c2c(O)cccc2oc2c3c(cc(O)c12)O[C@H]1OC=C[C@@H]31 | 57.4% | 95.2 | 83.3% | 78.1% | 8.3% (active) | 86.6% | 63.8% | 82.4% |
| COC1=C(c2ccccc2)C(=O)C(OC)=C(c2ccccc2)C1=O | 60.9% | 104 | 93.7% | 98.8% | 85.2% | 96.3% | 94.4% | 98.6% |
| COc1cc(C(=O)c2cc(C(C)=O)c3c4ccccc4ccn23)cc(OC)c1OC | 24.8% | 59 | 5.4% (active) | 44.5% | 34.2% | 42.2% | 62.9% | 43.9% |
| Clc1ccc(-c2nc3ccc(/C(=N\N=C\c4ccccc4)c4ccccc4)cc3[nH]2)cc1 | 70.7% | 92.5 | 88.9% | 91.2% | 78.3% | 84.5% | 103% | 82.3% |
| Cn1cc(-c2nn3cc(-c4cccnc4)nc3s2)c2cc(F)ccc21 | 65% | 92 | 29.7% | 80.3% | 37.8% | 91% | 96.6% | 76.4% |
| ClC(Cl)c1nc(-c2cccs2)n2nc(-c3ccccc3)cc2n1 | 2.65% (active) | 87.4 | -9.17% (active) | -1.61% (active) | -4.41% (active) | -23.7% (active) | -71.3% (active) | -36.4% (active) |
| Nc1nc(-c2cccc([N+](=O)[O-])c2)c(N=Nc2cccc(Cl)c2)s1 | 13.6% | 48.7 | 53.3% | 52.4% | 19.1% | 33.2% | 27.2% | 25.7% |
| COc1ccc2c(ccn2C(=O)N2c3ccccc3Sc3ccccc32)c1 | 23% | 34.3 | -18.9% (active) | 16.8% | 29.6% | 31.6% | 48.9% | 24.2% |
| O=C(CN1C(=O)CSC1=O)Nc1ccc(C(=O)/C=C/c2cc3ccccc3nc2Cl)cc1 | 58.7% | 66.1 | 25.6% | 95.6% | 12.5% | -45.5% (active) | 82.1% | 62.2% |
| COc1cc2c3c(n(CCCN4CCCC4)c(=O)c2cc1OC)-c1cc2c(cc1C3=O)OCO2 | 78.3% | 82.3 | -12.5% (active) | -63.1% (active) | -71.7% (active) | -84% (active) | 42.2% | -23.4% (active) |
| COc1cc2cc(Oc3ccc(NC(=O)Nc4cc(C(F)(F)F)cc(C(F)(F)F)c4)cc3)c(C)nc2cc1OCCN(C)C | 106% | 114 | 106% | 106% | 93% | 110% | 103% | 104% |
| COc1ccc(Cn2cc3c(c2-c2cc(OC)c(OC)c(OC)c2)CCCc2cnoc2-3)cc1N | 51.5% | 68.2 | -45.3% (active) | 29.6% | 15.2% | 24.1% | 49% | 26.1% |
| COc1ccc(-c2cc(-c3ccc(Cl)cc3)nc3nc(N)nn23)cc1 | 91.4% | 92.3 | 102% | 104% | 89.9% | 98.8% | 100% | 99.7% |

| Compound | growth [1] | growth [2] [%] | growth [3] | growth [4] | growth [5] | growth [6] | growth [7] | growth [8] |
| --- | --- | --- | --- | --- | --- | --- | --- | --- |
| NC(=O)c1c(NC(=O)c2cccc(OC(F)(F)F)c2)sc2c1CCC(=O)C2 | 28.1% | 28.4 | 64.7% | 18.3% | 27.4% | 15.6% | 104% | 31.4% |
| Cc1[nH]nc2ccc(-c3nc4cnc(N5CCN(C)CC5)cn4c3Nc3ccc(F)cc3Br)cc12 | 38.9% | 91.1 | 30.7% | 32.8% | 15.5% | 11% | 69.8% | 59.3% |
| CC(C)(C)OC(=O)N1CCN(S(=O)(=O)/N=C2\NC(=O)NC2=C(Cl)Cl)CC1 | 75.3% | 101 | 103% | 34.3% | 79.7% | 98% | 75% | 107% |
| O=C(/C=C/Nc1ccc(S(=O)(=O)O)cc1)c1ccc(F)cc1 | 99.4% | 119 | 100% | 94.8% | 90% | 107% | 106% | 104% |
| Oc1ccc(CSc2nnc(-c3cnccn3)n2-c2ccccc2)c2cccnc12 | 7.38% (active) | 41.8 | 23.4% | 23.8% | 2.85% (active) | 19.3% | 42.1% | 18.9% |
| CC1CCc2c(sc3nc(SCC(=O)N/N=C/c4cccc(O)c4O)n(-c4ccccc4)c(=O)c23)C1 (stereo not drawn) | 74.5% | 127 | 88.4% | 85.4% | 88.3% | 85.8% | 104% | 88.9% |
| C=C(C)[C@@H]1CC[C@]2(C)[C@H](CC=C3[C@@H]4CC(C)(C)CC[C@]4(C(=O)NCC#CCN4CCN(C)CC4)CC[C@]32C)[C@@]1(C)CCC#N | 61.7% | 69.3 | 24.2% | 43.8% | 27% | 17.5% | 55.2% | 43.6% |
| N#Cc1c(-c2cccs2)cc(-c2cnccn2)nc1SCC(=O)NNC(=S)Nc1ccc(F)cc1 | 102% | 118 | 101% | 105% | 86.1% | 102% | 109% | 101% |
| COc1ccc2c(c1)c(-c1nnc(N)nc1-c1cn(C)c3ccccc13)cn2C | 82.3% | 108 | 91.6% | 94.6% | 79.5% | 89.2% | 102% | 94.6% |
| O=C(O)c1ccc(-n2cc(CNc3ccc(Cl)cc3)c(-c3ccc(F)cc3)n2)cc1 | 91.4% | 101 | 98.1% | 106% | 80.1% | 82.7% | 112% | 104% |
| CCOC(=O)/C(F)=C/C1CC1C1CCCCC1 (stereo not drawn) | 102% | 124 | 102% | 101% | 92.2% | 97.2% | 107% | 104% |
| COc1ccc([C@H]2c3[nH]c4ccccc4c3C[C@@H]3C(=O)N(C4CCN(Cc5ccccc5)CC4)CC(=O)N23)c(OC)c1 | 82.8% | 86.1 | 83.3% | 79.9% | 51.7% | 56.8% | 78.1% | 79.6% |
| CCCCOc1ccc(S(=O)(=O)N2CCN(c3nccc(N4CCOCC4)n3)CC2)cc1 | 69% | 13 | 14.5% | 34.8% | 87.5% | 12.6% | 33.8% | 16% |
| O=C(NCCCNc1cc(-c2cn(-c3ccccc3)nc2-c2cccc(O)c2)ccn1)Nc1cc(C(F)(F)F)cc(C(F)(F)F)c1 | 77.5% | 84.9 | 75.3% | 94.2% | 59.1% | 51.2% | 66.8% | 58.1% |
| O=C(Nc1cccc(Cl)c1)Nc1nc2ccc(-c3cccc4ccccc34)cc2s1 | 11.2% | 102 | 54.3% | 43.7% | 58.3% | 27% | 57.3% | 23% |
